CCHFV vOTU inh – CCHFV vOTU protease inhibition; Pep-AMC fluorescence; inhibition, % at 11.5 µM; actives 0.55% (n = 370,000); AID 651958; in the data active = inhibition above about 30%
BJeLR viability – kills HRASV12-expressing BJeLR cells. BJeLR (HRASV12) viability, CellTiter-Glo ATP luminescence, 48 h. inhibition, % (test concentration not listed). actives 0.17% (n = 300,000). AID 1554; in the data active = inhibition above about 50%
Mtb betalactam – beta-lactam sensitization of Mtb H37Rv | M. tuberculosis H37Rv growth with meropenem, percent inhibition | inhibition, % at 25 µM | actives 0.27% (n = 330,000);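 also: growth measured after seven days incubation then overnight dye step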
RecA intein inh – inhibitors of M. tuberculosis RecA intein splicing; P9WHJ3; cell-free RecA intein splicing, fluorescence; actives 0.75% (n = 290,000); inhibition, % (test concentration not listed); AID 2221; in the data active = inhibition above about 30%
Yp Topo-I inh – Y. pestis Topo-I inhibition via cleavage products; Y. pestis Topo-I cleavage product accumulation, plate reader; activity, % at 10 µM; actives 0.064% (n = 360,000); in the data active = activity above about 50%, passing the limit was not always enough
BioA inh – blocks M. tuberculosis BioA enzyme activity | actives 0.096% (n = 360,000) | inhibition, % at 9.99 µM | AID 602481 | purified M. tuberculosis BioA enzyme, plate reader; in the data active = inhibition above about 40%
GFP chromophore – counter-screen GFP chromophore formation inhibition; cell-free GFP chromophore formation, fluorescence; EC50, µM; AID 434968; actives 83% (n = 2,100); shares compounds with RecA intein inh
Large screens that a line does not name were inactive (follow-up assays come after a bar, where shown). Rows were chosen to be rich in hits. Some 1.1% of all compounds tested hit in one or more screens of this group. Unless noted, no rule for the calls is given here.

O=C(CCl)N1CCN2C(=O)c3ccccc3C12c1ccc(Cl)cc1 (stereo unspecified)	RecA intein inh 83 (no result: BioA inh) | GFP chromophore 4.2
CCCc1[nH]nc2c1C(c1ccc(OC)c(CSC3=NCCS3)c1)C(C#N)=C(N)O2 (stereo unspecified)	RecA intein inh 74 | GFP chromophore 15
Cc1c([N+](=O)[O-])cnc(Sc2ccccc2)c1[N+](=O)[O-]	RecA intein inh 85 | GFP chromophore 0.18
COCC(=O)Nc1ccc2c(c1)OC[C@H](C)N(C(=O)C1CCCC1)C[C@@H](C)[C@H](OC)CN(C)C2=O	none (no result: CCHFV vOTU inh, BJeLR viability, Mtb betalactam, RecA intein inh, Yp Topo-I inh)
Cc1[nH][nH]c(=O)c1C(c1cc(Br)ccc1O)c1c(C)[nH][nH]c1=O	RecA intein inh 96.9 | GFP chromophore 0.525
COc1ccc(/C(=N/OC(C)=O)c2nccc3cc(OC)c(OC)cc23)cc1OC	RecA intein inh 31 | GFP chromophore inactive
Cc1ccc(-n2c3c(cc(C(=O)NCCCN4CCOCC4)c2=O)C(=O)CC(C)(C)C3)cc1	none
CCOC(=O)C1(CCc2ccccc2)CCN(C(=O)C2=C(C)OCCO2)CC1	none (no result: BioA inh)
O=C(CCl)c1ccc2c(c1)CCN2C(=O)C1CCCCC1	RecA intein inh 80.2 (no result: BioA inh) | GFP chromophore inactive
C[C@H](CO)N1C[C@H](C)[C@H](CN(C)Cc2ccc(Cl)c(Cl)c2)Oc2ccc(NS(=O)(=O)c3ccccc3)cc2C1=O	none (no result: CCHFV vOTU inh, BJeLR viability, Mtb betalactam, RecA intein inh, Yp Topo-I inh)
COc1ccc(NC(=O)N(C)C[C@@H]2OCCCC[C@H](C)Oc3ccc(NS(=O)(=O)c4ccccc4)cc3C(=O)N([C@H](C)CO)C[C@H]2C)cc1	none (no result: CCHFV vOTU inh, BJeLR viability, Mtb betalactam, RecA intein inh, Yp Topo-I inh)
Cc1cccc(Cn2nnc3c2C(=O)c2ccccc2C3=O)c1	RecA intein inh 37 | GFP chromophore 9.9
CS(=O)(=O)c1ccc(C(=O)OCc2nnc(-c3ccc(Cl)cc3)o2)cc1[N+](=O)[O-]	RecA intein inh 67 (no result: CCHFV vOTU inh, BioA inh) | GFP chromophore 6.8
CC1=NNC(=O)C1Cc1ccccc1 (stereo unspecified)	RecA intein inh 96 | GFP chromophore 0.66
COc1cccc(-c2cc(C(F)(F)F)nc(-n3cncn3)n2)c1	none
CC(C)c1nnc(NC(=O)CCS(=O)(=O)c2nc(-c3cccs3)cc(C(F)(F)F)n2)s1	RecA intein inh 32.3 (no result: BioA inh) | GFP chromophore inactive
C[C@H](NC(=O)C[C@H]1CC[C@@H](NC(=O)CN2CCOCC2)[C@@H](CO)O1)c1ccccc1	none (no result: CCHFV vOTU inh, BJeLR viability, Mtb betalactam, RecA intein inh, Yp Topo-I inh)
O=c1cc(-c2ccc(F)cc2)[nH][nH]1	RecA intein inh 98.2 | GFP chromophore 2.32
Cn1c(Sc2ccc(Cl)cc2)c(C=O)c2ccccc21	none
O=C(CCl)Oc1ccc2occ(C(=O)c3cccs3)c2c1	RecA intein inh 32 | GFP chromophore 25
CCCc1[nH]nc2c1C(c1cc(OC)cc(OC)c1)C(C#N)=C(N)O2 (stereo unspecified)	RecA intein inh 44 | GFP chromophore 4
CCOC(=O)C1=C(C)n2c(s/c(=C/c3cccc([N+](=O)[O-])c3)c2=O)=NC1c1ccc(O)c(OC)c1 (stereo unspecified)	RecA intein inh 35 (no result: Mtb betalactam) | GFP chromophore 36
CC1=NNC(=O)C1C(c1ccccc1)C1C(=O)NN=C1C (stereo unspecified)	RecA intein inh 98 (no result: CCHFV vOTU inh, Yp Topo-I inh, BioA inh) | GFP chromophore 0.41
C#CCOc1ccc(OC)cc1C(c1c(C)[nH][nH]c1=O)c1c(C)[nH][nH]c1=O	RecA intein inh 95 (no result: CCHFV vOTU inh) | GFP chromophore 0.41
COc1ccc(C(=O)Oc2cccc3cccnc23)cc1[N+](=O)[O-]	none (no result: BioA inh)
C[C@@H]1CCCCO[C@@H](CN(C)S(C)(=O)=O)[C@H](C)CN([C@@H](C)CO)C(=O)c2cc(N(C)C)ccc2O1	none (no result: CCHFV vOTU inh, BJeLR viability, Mtb betalactam, RecA intein inh, Yp Topo-I inh)
O=C(NCc1ccc2c(c1)OCO2)c1cc(COc2c(F)cccc2F)on1	Mtb betalactam inconclusive
N#CC1=C(N)Oc2n[nH]c(-c3ccccc3)c2C1c1cccnc1 (stereo unspecified)	RecA intein inh 80 | GFP chromophore 17
O=C(c1ccc(NS(=O)(=O)c2ccc(F)cc2)cc1)N1CCN(c2ccccc2O)CC1	none
N#CC1=C(N)Oc2nc(-c3ccccc3)[nH]c2C1c1cccnc1 (stereo unspecified)	RecA intein inh 78 | GFP chromophore 23
CCOC(=O)Cc1[nH]nc2c1C(c1cc(OC)ccc1OC)C(C#N)=C(N)O2 (stereo unspecified)	RecA intein inh 63 | GFP chromophore 4.6
CCc1cccc(NC(=O)C2CCCN(c3cnccn3)C2)c1 (stereo unspecified)	none
COCc1[nH]nc2c1C(c1ccccc1Cl)C(C#N)=C(N)O2 (stereo unspecified)	none

Screening results as filed in PubChem.
